Reference: PMC4336329 (PLoS ONE, 2015)
The whole screen tested about 310,000 compounds, of which about 14,000 (4.5%) showed an effect of 50% or more. The effect is printed as a negative number. Only a selection was taken, and strong results are over-represented in it overall.

What follows are compounds tested against human ether-à-go-go-related gene (hERG) potassium channel (human, UniProt Q12809) (assay: primary screen, population patch clamp on CHO cells stably expressing hERG; higher = less effect of the substance).
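Also: peak tail current of the secondary pulse compared with the same well before compound.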

Sequence of human ether-à-go-go-related gene (hERG) potassium channel (Q12809 whole entry, looked up): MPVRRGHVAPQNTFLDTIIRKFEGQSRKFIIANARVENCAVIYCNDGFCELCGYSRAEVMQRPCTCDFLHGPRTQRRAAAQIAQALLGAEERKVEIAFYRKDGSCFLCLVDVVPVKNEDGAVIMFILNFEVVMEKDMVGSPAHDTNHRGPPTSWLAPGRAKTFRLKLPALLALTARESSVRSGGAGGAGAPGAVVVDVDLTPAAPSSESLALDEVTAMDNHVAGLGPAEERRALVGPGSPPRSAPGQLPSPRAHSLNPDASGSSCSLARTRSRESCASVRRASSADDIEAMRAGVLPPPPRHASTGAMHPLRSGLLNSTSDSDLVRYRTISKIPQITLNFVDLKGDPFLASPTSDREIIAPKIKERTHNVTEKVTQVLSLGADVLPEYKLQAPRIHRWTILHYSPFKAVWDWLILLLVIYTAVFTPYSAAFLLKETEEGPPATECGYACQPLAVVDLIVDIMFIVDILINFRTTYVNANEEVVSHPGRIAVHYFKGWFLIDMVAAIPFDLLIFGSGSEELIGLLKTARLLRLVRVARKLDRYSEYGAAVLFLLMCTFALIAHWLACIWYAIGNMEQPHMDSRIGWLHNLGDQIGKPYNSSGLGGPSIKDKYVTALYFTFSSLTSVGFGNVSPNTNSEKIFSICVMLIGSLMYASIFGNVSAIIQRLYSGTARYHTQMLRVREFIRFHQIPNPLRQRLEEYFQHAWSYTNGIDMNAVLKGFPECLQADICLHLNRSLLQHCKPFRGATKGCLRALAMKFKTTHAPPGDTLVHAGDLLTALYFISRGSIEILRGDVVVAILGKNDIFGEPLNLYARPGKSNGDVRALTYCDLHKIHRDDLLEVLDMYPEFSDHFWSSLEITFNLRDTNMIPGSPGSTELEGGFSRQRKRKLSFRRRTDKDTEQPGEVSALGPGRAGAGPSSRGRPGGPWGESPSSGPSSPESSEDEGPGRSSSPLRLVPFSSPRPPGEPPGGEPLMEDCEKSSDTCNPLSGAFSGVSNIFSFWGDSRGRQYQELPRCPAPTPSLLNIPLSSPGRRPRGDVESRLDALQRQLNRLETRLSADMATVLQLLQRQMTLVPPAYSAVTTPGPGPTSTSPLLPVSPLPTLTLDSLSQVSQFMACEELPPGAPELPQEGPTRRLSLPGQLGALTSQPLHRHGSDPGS

SMILES	hERG current change (%, negative = inhibition) at 10uM
CCn1c(=O)cc(OCC(=O)Nc2ccccc2N2CCN(C)CC2)c2ccccc21	-58.3%
CC1=C(C)CC(C(=O)N2CCN(C/C=C/c3ccccc3)CC2)C(C(=O)O)C1 (stereo not drawn)	8.99%
CN(CC(=O)Nc1ccccc1Br)C(=O)C1CCN(C(=O)c2ccc(Cl)cc2)CC1	-50.1%
CCOc1ccc(CCNC(=O)c2ccc(CS(=O)Cc3cccc(Cl)c3)o2)cc1 (stereo not drawn)	-76%
Cc1cccc(NS(=O)(=O)c2ccc(C)c(C(=O)NCC(c3ccccc3)N(C)C)c2)c1 (stereo not drawn)	-14.2%
Cc1ccn2c(CNCCCn3cccn3)c(C(=O)N3CCCCCC3)nc2c1	-23.4%
COc1cc(CN2CCCCCC2)c([N+](=O)[O-])cc1OC	3.94%
CN(C)CCCN(C(=O)c1ccco1)c1nc2c(F)cccc2s1.Cl	-73.2%
CCc1nnc(NC(=O)C2CCN(C(=O)c3ccco3)CC2)s1	-0.31%
CCOC(=O)N1CCN(C(=O)/C(=C/c2ccc(Br)cc2)NC(=O)c2ccc(OC)cc2)CC1	-78.2%
CS(=O)(=O)N1CCN(c2ccccc2NC(=O)c2ccc([N+](=O)[O-])o2)CC1	-25.2%
Cc1nc2c(C)cccn2c(=O)c1NC(=O)c1ccc(Br)o1	5.14%
Cl.O=c1cc(-c2ccccc2)[nH]n1-c1nc2ccccc2[nH]1	7.02%
Brc1ccc(CN2CCCCCC2)cc1	-30.3%
O=C(CSc1nnc(Cc2ccccc2)o1)N1CCOCC1	0.161%
CCCn1c2ccccc2c2cnn(CC(=O)NCCCN3C(C)CCCC3C)c(=O)c21 (stereo not drawn)	-41.8%
CCOC(=O)c1c(CN2CCN(Cc3ccccc3)CC2)n(C)c2cc(Br)c(OC)cc12	7.08%
Cc1ccc(NC(=S)N/N=C2\CCCCC2C)cc1 (stereo not drawn)	-10.4%
O=[N+]([O-])c1ccc(N(c2ccccc2)c2ccccc2)cc1	4.46%
Cl.O=C(OC1CCN(CCCl)CC1)C(c1ccccc1)c1ccccc1	11%
OCC1(Cc2ccccc2)CCN(Cc2cnc(-c3cccc4ccccc34)nc2)CC1	10.8%
O=C1c2ccccc2NC(c2cccc(F)c2)N1Cc1ccccc1 (stereo not drawn)	-71.1%

SMILES	hERG current change (%, negative = inhibition) at 10uM
COc1ccc(C(=O)Nc2c(N)nc(SCC(=O)Nc3ccc(NC(C)=O)cc3)[nH]c2=O)cc1	21.9%
Cl.Oc1ccccc1Nc1nc(NCc2ccco2)c2ccccc2n1	-29.3%
COc1ccc(CC2(CO)CCN(Cc3ccc4nsnc4c3)CC2)cc1	-58.9%
Cc1ccc(SCC(=O)Nc2oc(C)c3c(C)n[nH]c(=O)c23)cc1C	-27.6%
CCOC(=O)CNC(=O)CSc1nnc(NC(=O)c2ccc3c(c2)OCO3)s1	3.8%
CC(=O)c1ccc(N2CCN(C(=O)C3(S(=O)(=O)c4ccc(Cl)cc4)CC3)CC2)cc1	-51.8%
Cc1csc(SCC(=O)Nc2cccc3nsnc23)n1	-14.8%
Cn1c(=O)[nH]c(=O)c2c1nc(SCC(=O)O)n2CCCc1ccccc1	3.89%
COc1cc(/C=C/C(=O)Nc2cc(S(=O)(=O)N3CCOCC3)ccc2N2CCCC2)cc(OC)c1OC	24%
Nc1ccc(C(=O)N2CCCC2)cc1CS(=O)(=O)c1ccc(Cl)cc1	-4.18%
Cl.OC(COCC1COc2ccccc2O1)CN1CCN(c2ccccc2)CC1 (stereo not drawn)	-64.1%
Cn1c(N)c(C(=O)COC(=O)CCCOc2ccc(Cl)cc2Cl)c(=O)n(C)c1=O	-12.2%
CN1CCN(c2ccc(NC(=O)COc3ccc4ccccc4c3)cc2)CC1	-17.3%
Clc1ccc2oc(SCc3cccnc3)nc2c1	-16.2%
Cc1noc(C)c1COc1ccccc1C(=O)NC1CCC(C)CC1 (stereo not drawn)	0.497%
Nn1cnnc1SCC(=O)N1CCc2ccccc2C1	-12.8%
CC(C)[C@H](NS(=O)(=O)c1ccc(Cl)cc1)C(=O)OCC(=O)c1c(N)n(C)c(=O)n(C)c1=O	-39.9%
Cc1ccc2[nH]c3c(c2c1)CN(C(=O)CN1CCN(Cc2ccc4c(c2)OCO4)CC1)CC3	-54.8%
O=C1Nc2cc(C(=O)NCCN3CCCCCC3)ccc2S/C1=C\c1ccccc1	-43.9%
O=C(CC(C(=O)N1CCc2ccccc21)n1ccnc1)NCc1ccccc1 (stereo not drawn)	-26.5%
CN1C[C@@H]2C(c3ccccc3)C3(c4ccc(C#N)cc4)CC2(C3)[C@H]1c1ccccc1 (stereo partly drawn)	-32.5%
O=C(O)C(=O)O.OCC1CCCCN1CC(O)COC(c1ccc(F)cc1)c1ccc(F)cc1 (stereo not drawn)	-71%

SMILES	hERG current change (%, negative = inhibition) at 10uM
CCc1cc(=O)oc2c3c(cc(OCC(=O)NCCCOC)c12)OC(C)(C)CC3	8.45%
O=C(CCl)NN1C(=O)NC(c2ccccc2)(c2ccccc2)C1=O	11.2%
COc1cc(O)c(C(CCN2CCCCC2)c2ccc(N(C)C)cc2)c(OC)c1 (stereo not drawn)	-8.43%
C=CCNC(=S)N1CCN(CCN=CC2=C(O)CC(c3ccco3)CC2=O)CC1 (stereo not drawn)	-25.8%
CC(C)(C)c1nn(-c2ccccc2)c2[nH]c(=O)c(CNc3ccc4c(c3)OCCO4)cc12	-4.99%
COc1ccc(CC(=O)NCC2CCCN(Cc3ccc(SC)cc3)C2)cc1 (stereo not drawn)	-67.5%
COc1ccccc1N1CCN(C(=O)c2cc(C(=O)N3CCN(c4ccccc4OC)CC3)cc([N+](=O)[O-])c2)CC1	-0.436%
CC(=O)OCN(C#N)c1nc(N(C)C)nc(N(C)C)n1	5.8%
O=c1oc2ccccc2c2c1nnn2CCO	8.06%
Cc1cc(O)c(-c2ccno2)cc1Cl	13%
CCOC(=O)c1ccccc1NC(=O)c1ccc2c(=O)n3c(nc2c1)CCCCC3	-41.3%
CCOC(=O)N1CCN(CCC(=O)Nc2cccc(C)c2)CC1.Cl	1.45%
CN1CCN(C(=O)c2cnn(-c3ccccc3)c2NC(=O)c2ccccc2)CC1	-17.8%
CCC1(C(=O)OC)CCc2c(cc(OC)c3ccccc23)C1=O (stereo not drawn)	3.07%
CC(=O)c1ccc(N2CCN(C(=O)[C@H](C)NC(=O)c3ccccc3Cl)CC2)cc1	-9.57%
CCNS(=O)(=O)c1ccc(CCC(=O)NCc2ccc(C)cc2)cc1	-53.1%
COc1ccc(NC(=O)C2Cc3cccc(OC)c3O/C2=N\O)cc1 (stereo not drawn)	6.66%
Cc1cc(Cl)ccc1OCC(=O)NC1CCCC1	-22.2%
O=C(O)c1cc([N+](=O)[O-])ccc1NCc1ccccn1	12.7%
Cn1nc(-c2ccccc2)c(CSc2ccccc2Cl)c1Cl	6.46%
O=C(Nc1nnc(CCN2CCCCC2)s1)c1cccc(Cl)c1	-10.8%
COc1ccc(S(=O)(=O)Nc2ccccn2)cc1	13.8%

SMILES	hERG current change (%, negative = inhibition) at 10uM
OCC1(CCc2ccccc2)CCN(Cc2cc(Cl)ccc2O)CC1	-49.5%
CN(C(=O)c1ccc(S(=O)(=O)N2CCCC2)cc1)C1CCS(=O)(=O)C1 (stereo not drawn)	4.75%
O=C(CCN1C(=O)c2ccccc2C1=O)Nc1ccc(F)cc1	-6%
CCCOP(=O)(c1ccc(N(C)C)cc1)C(O)c1ccc(Cl)cc1 (stereo not drawn)	9.5%
Cc1ccc(-c2noc(CSc3nnc(-c4ccncc4)n3-c3ccc(C)cc3)n2)cc1	-42.9%
O=C(c1ccc(COc2ccc(Br)cc2)o1)N1N=C(C(F)F)CC1(O)C(F)F (stereo not drawn)	2.57%
COc1ccccc1/C=C/C=N/n1c(-c2ccc(F)cc2)n[nH]c1=S	6.25%
COc1cc(C)c(S(=O)(=O)Nc2ccccc2F)cc1C	6.11%
Cc1cccc(C(=O)N(NC(=O)Oc2ccccc2)C(C)(C)C)c1	-13%
CCN(CC)C(=O)C1CCCN(c2ccc([N+](=O)[O-])cc2)C1 (stereo not drawn)	-52.2%
COc1cc(S(=O)(=O)NCCCn2ccnc2)ccc1Cl	7.94%
NC(=O)c1c(NC(=O)CSc2nc3c(c(C(F)(F)F)n2)CCc2ccccc2-3)sc2c1CCCC2	-1.81%
Cc1ccc(S(=O)(=O)Nc2ccc3cn[nH]c3c2)c(C)c1	-18.1%
COc1ccc(S(=O)(=O)N2CCCOC2CNC(=O)C(=O)NCCc2ccco2)cc1 (stereo not drawn)	4.42%
Cc1nc([N+](=O)[O-])cn1CC(=O)c1ccc(F)cc1	10.5%
COc1ccc(-c2oc3ccccc3c(=O)c2OC(C)=O)cc1	-11.3%
O=C(OC(C(=O)c1c[nH]c2ccccc12)c1ccccc1)c1cnccn1 (stereo not drawn)	1.77%
Cn1c(=O)n(-c2cccc(Cl)c2)c(=O)n1C	6.81%
COc1ccc(COC(=O)c2cc([N+](=O)[O-])ccc2N2CCOCC2)cc1F	-62.5%
O=C(c1ccc(-c2ccc([N+](=O)[O-])cc2)o1)N1CCN(S(=O)(=O)c2cccs2)CC1	-27.3%
COc1ccc(C(=O)NC2CC2)cc1OC1CCN(Cc2ccccc2F)CC1	-78%
